From PubChem BioAssay AID624295 (Southern Research Specialized Biocontainment Screening …, 2012) come the findings set out here.

Activity calls are given as the source filed them. How the calls were made is not given here.

The assay in a line: viability of Vero 76 cells – cell-based, set 6, cytotoxicity control for VEEV inhibitor project (AID 624295). Particulars: Vero 76 cells viability, cytotoxicity counter-screen; series mostly up to 25 µM.
Take `CCN1CCN(Cc2nc3cccc([N+](=O)[O-])c3c(=O)n2-c2ccccc2)CC1`: the molecule was classed as inactive.
On to `NS(=O)(=O)c1ccc(-n2c(-c3ccccc3)nc3ccc(Br)cc3c2=O)cc1`, for which the molecule was called inactive.
Turning to `CCN1CCN(Cc2nc3ccc(I)cc3c(=O)n2-c2ccccc2)CC1`, the result was inactive.
Consider `CCN1CCN(Cc2nc3ccc([N+](=O)[O-])cc3c(=O)n2-c2ccc(F)cc2)CC1`, for which the result was inactive.
As to `O=c1c2cc([N+](=O)[O-])ccc2nc(CN2CCCCC2)n1-c1ccccc1F`, the molecule was called inactive.
As for `CCN1CCN(Cc2nc3ccc([N+](=O)[O-])cc3c(=O)n2-c2cccc(F)c2)CC1`, the outcome was inactive.
Take `CCN1CCN(Cc2nc3ccc([N+](=O)[O-])cc3c(=O)n2C(C)C)CC1`: the call was inactive.
`CCN1CCN(Cc2nc3ccc(C(=O)N(C)C)cc3c(=O)n2-c2ccccc2)CC1`: the molecule was called inactive.
For `CCN1CCN(Cc2nc3ccc([N+](=O)[O-])cc3c(=O)[nH]2)CC1`, the result was inactive.
As to `CCN1CCN(Cc2nc3ccc(C(N)=O)cc3c(=O)n2-c2ccccc2)CC1`, the result was inactive.
As for `CN1CCN(Cc2nc3ccc([N+](=O)[O-])cc3c(=O)n2-c2ccccc2F)CC1`, the entry is “inactive”; as for `O=c1c2cc([N+](=O)[O-])ccc2nc(CN2CCNCC2)n1-c1ccccc1`, “inactive”; as for `CCN1CCN(Cc2nc3cc([N+](=O)[O-])ccc3c(=O)n2-c2ccccc2)CC1`, “inactive”.
In the case of `CCN1CCN(Cc2nc3ccc([N+](=O)[O-])cc3c(=O)n2-c2ccccc2)CC1`, the outcome was inactive.
With `O=c1c2cc([N+](=O)[O-])ccc2nc(CN2CCNCC2)n1-c1ccccc1F`, the outcome was inactive.
